In PubChem BioAssay (NCI) one finds growth inhibition data, which are given here for 20 molecules.

SMILES strings stand for the structures. This is part of a sample that, as a whole, favours compounds with a hit. Of some 79,000 tested, about 15% had one in any assay. Values without a mark were called inactive. Activity calls are given as the source filed them. No stated cut-off is given here; in the data, active means growth inhibition above about 70%; inactive means the rest.

Test [1] is described as follows: NCI Yeast Anticancer Drug Screen. Data for the rad50 strain (AID 155).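 Further: 0% = growth of vehicle-only cultures of the same strain.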 The settings on record: S. cerevisiae rad50 strain growth inhibition; at 50.0 µM; active compounds read high. In a few lines: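 Growth of the mutant yeast was measured after compound exposure and referenced to vehicle-treated cultures.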
A short description of test [2]: NCI Yeast Anticancer Drug Screen. Data for the mec2-1 strain (AID 157). The following applies: S. cerevisiae mec2-1 strain, at 50.0 µM, active compounds read high. A digest of the protocol: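 Readout is yeast growth inhibition, normalised to vehicle-treated controls, in the mec2-1 strain exposed to compound.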
Test [3] in a line: NCI Yeast Anticancer Drug Screen. Data for the sgs1 mgt1 strain (AID 161).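 Further: 0% = growth of cultures given vehicle only.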 The settings on record: S. cerevisiae sgs1 mgt1 strain, at 50.0 µM, active compounds read high. In a few lines: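 Growth of a repair-deficient yeast mutant was monitored after compound treatment and expressed as inhibition relative to vehicle-treated cultures.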
Test [4] can be described thus: NCI Yeast Anticancer Drug Screen. Data for the cln2 rad14 strain (AID 165).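 Further: 0% = growth equal to vehicle treated cultures.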 The following applies: S. cerevisiae cln2 rad14 strain, at 50.0 µM, active compounds read high. A digest of the protocol:
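Relative to vehicle controls, growth inhibition of compound-treated cln2 rad14 yeast was recorded.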

Test [5] in a line: NCI Yeast Anticancer Drug Screen. Data for the bub3 strain (AID 167). The following applies: S. cerevisiae bub3 mutant strain, at 50.0 µM, active compounds read high. In a few lines:
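Whole-cell yeast assay. The mutant strain was incubated with compounds, and growth inhibition was determined by comparison with vehicle-treated cells.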

Test [6] is described as follows: NCI Yeast Anticancer Drug Screen. Data for the mlh1 rad18 strain (AID 175). The following applies: S. cerevisiae mlh1 rad18 strain growth inhibition; at 50.0 µM; active compounds read high. In a few lines:
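Test agents were incubated with a yeast strain of defined genotype (DNA damage repair defect). Inhibition of growth was derived by comparison with vehicle-exposed cultures.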

As for `Nc1nc2c(ccc3ccccc32)[nH]1`, the growth inhibition in test [1] was -19.8%; in test [2] it was 6.8%; in test [3] it was 8.4%; in test [4] it was 6.5%; in test [5], 10.3%; in test [6], 21.6%.

Consider `CCCCN(CCCC)S(=O)(=O)c1ccc(OCCOc2ccc(S(=O)(=O)N(CCCC)CCCC)cc2)cc1`, for which the growth inhibition in test [1] is 10.7%; in test [2], -1.4%; in test [3], 15.2%; in test [4] it was -12.4%; in test [5], -5.1%; in test [6] it was 7.75%.

On to `CCSc1ncnc2nc[nH]c12`, for which the growth inhibition in test [1] was 9%; in test [2] it was -8.8%; in test [3], 4.4%; in test [4] it was -18.4%; in test [5] it was -9.55%; in test [6], 8.4%.

On to `O=Cc1c(Cl)c(Cl)c(Cl)c(Cl)c1Cl`, for which the growth inhibition in test [1] was -2.3%; in test [2], 6.3%; in test [3] it was 16.9%; in test [4], -39.6%; in test [5], 4.6%; in test [6], 51.1%.

For `CC1CCC(CCBr)CC1` (stereo not given), the growth inhibition in test [1] was 5.8%; in test [2] it was -9.9%; in test [3], 5.15%; in test [4], -3.15%; in test [5], 0.9%; in test [6] it was 2.25%.

For `CC(C)(C)CC(C)(O)C(=O)O` (stereo not given), the growth inhibition is 6.9% in test [1]; -18.9% in test [2]; -15.8% in test [3]; -1.45% in test [4]; -13.5% in test [5]; -3.55% in test [6].

On to `O=C(COCC(=O)N/N=C/c1c(O)ccc2ccccc12)N/N=C/c1c(O)ccc2ccccc12`, for which the growth inhibition in test [1] is -2%; in test [2] it was -13%; in test [3] it was -5.25%; in test [4] it was -8.25%; in test [5], -1%; in test [6] it was 6.9%.

For the molecule `Oc1c(CN2CCOCC2)cc(CN2CCOCC2)cc1CN1CCOCC1`, the growth inhibition in test [1] was 7.7%; in test [2], 0.5%; in test [3], -5.4%; in test [4], 2.2%; in test [5], 6.6%; in test [6], 6.55%.

As to `COC1=C(OCc2ccccc2)C(=O)OC1C(O)CO` (stereo not given), the growth inhibition in test [1] was -3.1%; in test [2], 11.4%; in test [3], 0.5%; in test [4], -1.3%; in test [5] it was -7.55%; in test [6], -12%.

With `CC1c2ccccc2-c2ccccc21`, the growth inhibition was 10.2% in test [1]; -4.9% in test [2]; 7.25% in test [3]; -3.15% in test [4]; -1% in test [5]; 20.4% in test [6].

As to `c1ccc(COCCc2ccccn2)cc1`, the growth inhibition in test [1] was -5.3%; in test [2], -19.9%; in test [3] it was -3.85%; in test [4], -26.1%; in test [5], -22.2%; in test [6] it was -20.4%.

In the case of `O=C1C(Cc2ccccc2)C(=O)N2c3ccccc3C=CC2N1c1ccccc1` (stereo not given), the growth inhibition in test [1] is 13.2%; in test [2] it was 13.7%; in test [3], 4.6%; in test [4], 0.55%; in test [5], -10%; in test [6], 8.45%.

In the case of `ClCC(OCc1ccccc1)OCc1ccccc1`, the growth inhibition is -21.6% in test [1]; 4.8% in test [2]; -4.45% in test [3]; -36% in test [4]; 12.4% in test [5]; 17.1% in test [6].

Regarding `Cn1c(N)cc(=O)n(C)c1=O`, the growth inhibition in test [1] was 22.6%; in test [2], 3.95%; in test [3], 18%; in test [4] it was 0.1%; in test [5] it was 17.5%; in test [6] it was 27%.

For the molecule `CCCCCCCCCCCCCCCCCCCCCCCCCC(=O)O`, the growth inhibition in test [1] is 30.4%; in test [2] it was -20.2%; in test [3] it was 32.5%; in test [4], 4.5%; in test [5], 23.9%; in test [6], 4.95%.

`COC1/C=C/C(C)C(C(C)C(OC)C(C)CCC(=O)C(C)C(C/C=C/N(C)C=O)OC)OC(=O)/C=C/C=C(\C)CC(OC)C(OC)C2=CC(=O)O[C@@H](C(C)C(OC)CC(OC)/C=C/C(C)C(O)C1)[C@H]2O` (stereo not given in full): the growth inhibition was 86.8% (active) in test [1]; 90.2% (active) in test [2]; 90% (active) in test [3]; 89.8% (active) in test [4]; 87.7% (active) in test [5]; 91% (active) in test [6].

Consider `FC12CCC(c3ccccc3)(CC1)CC2`, for which the growth inhibition is 11.8% in test [1]; -8.55% in test [2]; -4% in test [3]; -30.1% in test [4]; -3.5% in test [5]; -7.4% in test [6].

`CC(C)CC(NC(=O)c1ccccc1C(=O)O)C(N)=O` (stereo not given): the growth inhibition is -6.7% in test [1]; 3.5% in test [2]; 6.65% in test [3]; -0.15% in test [4]; 6.2% in test [5]; -19% in test [6].

As for `CCCCCSC1CCCC1`, the growth inhibition in test [1] is 35%; in test [2], -10%; in test [3] it was 7.65%; in test [4] it was -2.2%; in test [5] it was 9.5%; in test [6] it was 28.7%.

With `CCN(CC)CCSc1nnc(-c2cc(OC)c(OC)c(OC)c2)o1`, the growth inhibition in test [1] is 32.5%; in test [2], 1.1%; in test [3], -21.1%; in test [4], 14.8%; in test [5], 4.2%; in test [6], -9.85%.
